Measurements taken from PubChem BioAssay (NCI).
The panel holds about 79,000 compounds, 15% with a hit somewhere; the sample as a whole holds those more often. Active and inactive are the calls of the source. Rule as the data show it: active = growth inhibition above about 70%; inactive = the rest. Where a SMILES comes first, the peptide text is derived from it. The star is where a group is joined. Boc = CC(C)(C)OC(=O)*

What was measured:
[1] = NCI Yeast Anticancer Drug Screen. Data for the rad50 strain (AID 155);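 also: 0% = growth of vehicle-only cultures of the same strain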; conditions: S. cerevisiae rad50 strain growth inhibition; at 50.0 µM; stronger effect = higher value
How it was run: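 Inhibition values express reduced yeast growth in compound-treated cultures relative to vehicle-treated controls.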

[2] = NCI Yeast Anticancer Drug Screen. Data for the mec2-1 strain (AID 157); conditions: S. cerevisiae mec2-1 strain, at 50.0 µM, stronger effect = higher value
How it was run: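 Mutant yeast (mec2-1) grown with compound; growth inhibition relative to vehicle control reported.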

[3] = NCI Yeast Anticancer Drug Screen. Data for the sgs1 mgt1 strain (AID 161);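 also: 0% = growth of cultures given vehicle only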; conditions: S. cerevisiae sgs1 mgt1 strain, at 50.0 µM, stronger effect = higher value
How it was run: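 Yeast cells carrying a defined DNA-repair defect were exposed to test compounds. Growth inhibition was measured relative to vehicle-treated controls.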

[4] = NCI Yeast Anticancer Drug Screen. Data for the cln2 rad14 strain (AID 165);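 also: 0% = growth equal to vehicle treated cultures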; conditions: S. cerevisiae cln2 rad14 strain, at 50.0 µM, stronger effect = higher value
How it was run: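 Readout is yeast growth inhibition versus vehicle-treated controls, using a strain with cln2 and rad14 alterations exposed to compound.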

[5] = NCI Yeast Anticancer Drug Screen. Data for the bub3 strain (AID 167); conditions: S. cerevisiae bub3 mutant strain, at 50.0 µM, stronger effect = higher value
How it was run: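 Steps: expose the mutant yeast strain to compound; grow alongside vehicle-treated cultures; measure growth; express inhibition against the vehicle cultures.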

[6] = NCI Yeast Anticancer Drug Screen. Data for the mlh1 rad18 strain (AID 175); conditions: S. cerevisiae mlh1 rad18 strain growth inhibition; at 50.0 µM; stronger effect = higher value
How it was run: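 Genetically defined yeast (DNA repair-deficient) exposed to compounds; growth inhibition determined relative to vehicle.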

Measured: growth inhibition

O=C1OC(=C(Cl)Cl)C2C3c4ccccc4C(c4ccccc43)C12 (stereo not given)
inactive: [1] 21.9% | [2] 21.6% | [3] -1.5% | [4] 8.75% | [5] 2.7% | [6] 18.2%

CN(C)CC1CCCC(CN(C)C)C1=NOC(=O)c1ccccc1 (stereo not given)
inactive: [1] -8.15% | [2] -33.8% | [3] -2.3% | [4] -21.4% | [5] 8.05% | [6] -27.8%

CCN(CC)c1nc(=O)c(C(=O)C(C)(C)C)c(C(C)(C)C)o1
inactive: [1] -14.9% | [2] -39% | [3] -34.1% | [4] -11.8% | [5] -9.15% | [6] -17.1%

CCOC(=O)C(CN1CCN(CC(NC=O)(C(=O)OCC)C(=O)OCC)CC1)(NC=O)C(=O)OCC
inactive: [1] -17.1% | [2] -28.3% | [3] -11.9% | [4] -0.5% | [5] 1.15% | [6] -30.1%

CC1(C)C(CC(=O)O)CCCC1CC(=O)O (stereo not given)
inactive: [1] 12.2% | [2] 0.95% | [3] 4.15% | [4] 2.15% | [5] -11.4% | [6] 49.2%

COC(=O)/C(=N\NC(N)=O)C(C(=O)C=C(C)C)C(=O)C(=O)Nc1ccc(Cl)c(Cl)c1 (stereo not given)
inactive: [1] -9% | [2] -40.6% | [3] -34.6% | [4] 12.2% | [5] -17% | [6] -27.6%

COc1ccccc1CC(=O)O
inactive: [1] 27.9% | [2] 2.15% | [3] 16.4% | [4] 17.3% | [5] -1.85% | [6] 0.05%

CCSC(OC(C)=O)C(Nc1ccc([N+](=O)[O-])cc1[N+](=O)[O-])C(OC(C)=O)C(OC(C)=O)C(COC(C)=O)OC(C)=O (stereo not given)
inactive: [1] 23.7% | [2] 10.8% | [3] 6.2% | [4] 17.2% | [5] -0.6% | [6] 24.9%

COc1cc(NCCCCC2CCCCN2)c2ncccc2c1 (stereo not given)
inactive: [1] 15.7% | [2] 2% | [3] 39% | [4] -11.4% | [5] 55.5% | [6] 48.8%

COc1cc(C(=O)O)c([N+](=O)[O-])c(OC)c1OC
inactive: [1] -12.3% | [2] -6.35% | [3] -18.1% | [4] -11.2% | [5] -29.9% | [6] -7.5%

CC(=O)NC1C(OCc2ccccc2)OC(COC(=O)CCCCCCCCCCNc2ccc([N+](=O)[O-])c3[nH]c4ccccc4c(=O)c23)C(O)C1OC(C)C(=O)NC(C)C(=O)NC(CCC(N)=O)C(=O)OCc1ccccc1 (stereo not given)
inactive: [1] 30.7% | [2] 9.8% | [3] -3.3% | [4] 14.4% | [5] 6.15% | [6] 12.9%

CN1CCC2c3c([nH]c4ccccc34)C(C)(C)OC2C1 (stereo not given)
inactive: [1] -11.9% | [2] -35.9% | [3] -33.6% | [4] 9.2% | [5] -24.6% | [6] 6.65%

CCCCN(CCCC)C(=O)C(=O)C(C#N)c1ccc(C)cc1 (stereo not given)
inactive: [1] -7% | [2] -0.8% | [3] 6.15% | [4] 17.6% | [5] 20.7% | [6] -9.3%

Cc1nn(C(=O)CC(=O)Nc2ccccc2Cl)c(C)c1N=Nc1ccccc1Cl
inactive: [1] -11.3% | [2] 1.8% | [3] -29.1% | [4] 35.1% | [5] -8.55% | [6] -23.1%

COc1ccc(NC(=O)Nc2cc(Cl)ccc2C)c(Cl)c1
inactive: [1] 0.7% | [2] 36% | [3] 29.8% | [4] -3.35% | [5] 30.4% | [6] 29.9%

Cc1c(-c2ccccc2)c2ccccc2n1C
inactive: [1] 38.1% | [2] 8.55% | [3] 10.4% | [4] 20.3% | [5] 20.6% | [6] 22.5%

CCOC(=S)Sc1ccc2c(c1)-c1ccc(F)cc1C2=O
inactive: [1] 7% | [2] 6.3% | [3] 2.1% | [4] 10.2% | [5] -3.85% | [6] -1.65%

COc1ccc(NS(=O)(=O)c2ccc(NC(=O)NCCCl)cc2)nn1
inactive: [1] 13% | [2] -0.2% | [3] -9.85% | [4] 8.95% | [5] 2.55% | [6] 5.85%

Cc1cc(Cl)ccc1OCC(=O)OCCBr
inactive: [1] 3.55% | [2] 17.9% | [3] 5.35% | [4] -23.2% | [5] -22.9% | [6] -8.15%

CCC/C=C(/CC)C(=O)OC(=O)/C(=C/CCC)CC
inactive: [1] 23.9% | [2] 2.1% | [3] 13.8% | [4] -7.25% | [5] 32.1% | [6] 13.6%

COc1cc(Cl)ccc1NC(=O)COc1ccc(Cl)cc1
inactive: [1] 4.55% | [2] 0.5% | [3] -12.8% | [4] -3.6% | [5] 20% | [6] -17.1%

COC(=O)c1cc(C(=CCC[C@H]2CC[C@@]3(C)C(CCC4C3CC[C@@]3(C)C4CC[C@@H]3C(C)CCCC(C)C)C2)c2cc(Cl)c(O)c(C(=O)OC)c2)cc(Cl)c1O (stereo not given in full)
inactive: [1] 0% | [2] 4.1% | [3] -10% | [4] 6.6% | [5] 5.15% | [6] -18.4%

CC1(C)Oc2ccc3c(=O)cc(-c4ccccc4)oc3c2C1C(=O)O (stereo not given)
inactive: [1] 4.7% | [2] -14.5% | [3] -18.6% | [4] -22.6% | [5] 9.7% | [6] -24%

CC(C)CCCC(C)CCCC(C)CCCC(C)CC(=O)O (stereo not given)
inactive: [1] -9.35% | [2] -25.5% | [3] -16.9% | [4] 43% | [5] -1.2% | [6] -23.3%

CNC(=O)CNC(=O)C(NC(=O)CNC(=O)C1CCCN1C(=O)C(C)NC(=O)C(NC(=O)OC(C)(C)C)C(C)C)C(C)C (stereo not given) (Boc-VAPGVG-NHMe; configuration not given here)
inactive: [1] -12.9% | [2] -23.6% | [3] -11.8% | [4] -11% | [5] -16.2% | [6] -18.2%

O=C1CCCCC1CC1(O)C(=O)NC2CCC(Br)CC21 (stereo not given)
inactive: [1] -11.6% | [2] -3.3% | [3] 21.6% | [4] 8.75% | [5] 18.7% | [6] 5.6%

COC(=O)C(=O)OC
inactive: [1] 27.1% | [2] -10% | [3] -11.3% | [4] -39% | [5] 1.15% | [6] -3.35%

CNNC1=NS(=O)(=O)c2cc(C(=O)OC)c(Cl)cc2S1
inactive: [1] 8.75% | [2] -2.25% | [3] -9.9% | [4] 0.5% | [5] -6% | [6] 8.25%

O=C(c1ccccc1)N(C(=O)c1ccccc1)c1cccc[n+]1[O-]
inactive: [1] 4.4% | [2] -2.25% | [3] -1.75% | [4] -12.2% | [5] -10.2% | [6] -4%

O=Cc1ccnc2c(Cl)cccc12
inactive: [1] 16.4% | [2] 22.8% | [3] -1.1% | [4] 15.1% | [5] 6.3% | [6] 18%

C/C=C(\CC)C(C#N)(CCC)C(=O)OCC (stereo not given)
inactive: [1] -10.2% | [2] -17.6% | [3] -21.2% | [4] -9% | [5] -33.1% | [6] -17.6%

Cc1ccc(S(=O)(=O)N/N=C/c2cc(I)cc(I)c2O)cc1
active: [1] 99.5% | [2] 99.3% | [3] 99.2% | [4] 99.4% | [5] 98.3% | [6] 99.1%

CC1(C)OC2C(C(=O)O)OC(n3cnc4c(N)ncnc43)C2O1 (stereo not given)
inactive: [1] -3.35% | [2] -12.2% | [3] -9.7% | [4] -2.05% | [5] -21.6% | [6] -0.7%

CN(C)CCCSc1nc2ccccc2[nH]1
inactive: [1] -7.85% | [2] -13.8% | [3] -20.6% | [4] 0.75% | [5] 7.1% | [6] -6.6%

O=C1C=C(Nc2nc(O)cc(=O)[nH]2)c2ccccc2C1=O
inactive: [1] 0.75% | [2] 2.2% | [3] 1.15% | [4] -38.5% | [5] -0.4% | [6] 13.5%

N#CC(C#N)=C/C=C/C=C/c1c(Cl)cccc1Cl
inactive: [1] -6% | [2] 1.8% | [3] 0.95% | [4] -3.25% | [5] -6.8% | [6] -14.4%

Cc1ccc(S(=O)(=O)Oc2ccc(-c3ccc([N+](=O)[O-])cc3)cc2)cc1
inactive: [1] 1.5% | [2] 19.2% | [3] 15.4% | [4] -6.9% | [5] -1.8% | [6] 7.05%

CCOC(=O)/C(C#N)=C/c1ccnc2ccccc12
inactive: [1] -39.7% | [2] -46.5% | [3] -30.8% | [4] -45.4% | [5] -29.1% | [6] -23.1%

CCCCCCC1=CC(=O)CC(=O)C1
inactive: [1] 25.9% | [2] 7.1% | [3] 16.6% | [4] 13.6% | [5] 18% | [6] 4.25%

CCCCCCCC(N)C(=O)O (stereo not given)
inactive: [1] 0% | [2] -2.55% | [3] 2.25% | [4] -26.2% | [5] -10.1% | [6] -12.9%
